Screening results: PubChem, National Center for Advancing Translational Sciences (NCATS)
Tau fil binding: tau filament binding; P10636; recombinant tau filaments, thioflavin S fluorescence, 15 h; filaments grown with octadecylsulfate alongside compound; Potency, µM (titrated, usually from 57.1 µM); 2% of 71,000 active; AID 596;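 note: actives lower thioflavin S fluorescence by blocking filaments or displacing dye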
Target sequence (P10636 whole entry, looked up): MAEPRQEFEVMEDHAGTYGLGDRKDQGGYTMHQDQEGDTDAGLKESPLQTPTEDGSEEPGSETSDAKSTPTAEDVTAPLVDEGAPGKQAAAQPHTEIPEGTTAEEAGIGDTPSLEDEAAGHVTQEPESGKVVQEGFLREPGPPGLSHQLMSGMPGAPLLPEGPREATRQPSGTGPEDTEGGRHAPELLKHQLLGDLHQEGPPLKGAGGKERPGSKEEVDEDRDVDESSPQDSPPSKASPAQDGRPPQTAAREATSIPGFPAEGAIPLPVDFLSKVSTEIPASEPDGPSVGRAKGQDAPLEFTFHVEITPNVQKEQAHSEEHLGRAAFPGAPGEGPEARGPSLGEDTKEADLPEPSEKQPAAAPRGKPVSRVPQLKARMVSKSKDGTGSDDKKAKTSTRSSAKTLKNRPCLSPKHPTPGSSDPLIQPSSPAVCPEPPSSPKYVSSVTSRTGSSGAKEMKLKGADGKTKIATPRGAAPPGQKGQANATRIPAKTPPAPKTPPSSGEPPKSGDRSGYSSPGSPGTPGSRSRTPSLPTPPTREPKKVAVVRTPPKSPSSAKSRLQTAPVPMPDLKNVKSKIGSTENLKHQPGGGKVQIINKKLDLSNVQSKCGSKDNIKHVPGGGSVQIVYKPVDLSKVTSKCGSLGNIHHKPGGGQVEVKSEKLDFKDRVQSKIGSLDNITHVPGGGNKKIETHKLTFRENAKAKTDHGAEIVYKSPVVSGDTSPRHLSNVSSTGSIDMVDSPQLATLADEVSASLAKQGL
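His-tagged recombinant human tau (exons 2, 3 and 10 included), 1 uM, was induced to fibrillize by 30 uM sodium octadecylsulfate with compound present. After 15 h at 37 C, thioflavine S fluorescence (ex 450, em 510 nm) was read.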
Peg3 imprint: inducers of genomic imprint erasure in mouse ES cells. mouse ES Peg3-LacZ reporter, beta-gal luminescence, 40 h. Potency, µM (highest dose often 60.7 µM), hits mostly activators. 0.02% of 110,000 active. AID 1948
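Each well holds 300 Peg3LacZ-Neo (maternal) female ES cells incubated 40 h at 37C, 5% CO2. LacZ is measured by BetaGlo luminescence, with AC50 and maximum efficacy derived from dose-response curves.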
p53ts 39C kill: p53ts cell cytotoxicity, nonpermissive temperature | H1299-p53A138V viability at 39C, ATP luminescence, 24 h | Potency, µM (doses to about 46.1 µM), usual class: cytotoxic | 1.5% of 130,000 active; note: nearly all actives have a fitted effect of over 55% in size
p53ts 32C tox: kills p53ts cells at the permissive temperature; H1299-p53A138V at 32C, ATP luminescence viability, 24 h; 0.93% of 130,000 active; Potency, µM (series often up to 46.1 µM), hits mostly cytotoxic; note: nearly all actives have a fitted effect of over 55% in size
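H1299-p53 A138V cells (temperature-sensitive p53) exposed 24 h to up to 46 uM compound at 32C, where p53 is wild-type in conformation. Viability read as ATP luminescence and normalised to DMSO and 100 uM tamoxifen. AC50 fitted with the Hill equation.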
FLuc inh: firefly luciferase inhibition; 2.2% of 72,000 active; Potency, µM (top dose mostly 57.1 µM), most hits filed as inhibitors; AID 411; purified firefly luciferase, luminescence, 8 min; P08659; note: nearly all actives have a fitted effect of over 40% in size
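Inhibition of light generation by firefly luciferase from ATP and luciferin was profiled with concentration-response curves per sample, ATP held at 10 uM within the enzyme's linear range. Plates were read by luminescence after an 8-minute ambient incubation.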
Numbers stand for hits; [ ] = remark or other dose. Rows were chosen to be rich in hits. Some 3.4% of all compounds tested hit in one or more screens of this group. Calls come from the whole dose curve; as a rule, active = well fitted curve in the direction sought with a large enough effect; inconclusive = small, poorly fitted or top-dose-only effect, or another doubt; inactive = no such curve, though single readings can be large; an effect the other way counts as inactive or inconclusive.

`CC(=O)c1ccc(NC(=O)c2nc3ccccc3n(C)c2=O)cc1` gave Peg3 imprint inactive[10.9 µM], p53ts 39C kill 2.51µM and p53ts 32C tox 2.51µM.
`CCOc1ccccc1NC(=O)CSc1ncc(S(=O)(=O)c2ccc(C)c(C)c2)c(N)n1` gave p53ts 32C tox inactive.
Cc1ccc(S(=O)(=O)NCC(c2ccc(N(C)C)cc2)N2CCc3ccccc32)cc1 (configuration not stated) was read as Peg3 imprint inactive[10.9 µM], p53ts 39C kill inactive and p53ts 32C tox inactive.
`CCc1ccccc1NC(=O)c1cc(-c2ccc(Cl)s2)nc2ccccc12` gave Peg3 imprint inactive[10.9 µM], p53ts 39C kill 10µM and p53ts 32C tox inconclusive.
`O=S(=O)(O)c1ccc2c(N=Nc3c(O)ccc4ccccc34)cccc2c1` gave Tau fil binding 3.16µM, Peg3 imprint inactive[10.9 µM], p53ts 39C kill inactive[9.22 µM], p53ts 32C tox inactive[9.22 µM] and FLuc inh inactive[11.4 µM].
`CCC1SC(=NC(=O)c2ccc(Cl)c(Cl)c2)NC1=O` (configuration not stated) gave Tau fil binding inactive[11.4 µM], Peg3 imprint inactive, p53ts 39C kill 7.9µM, p53ts 32C tox 7.9µM and FLuc inh inconclusive.
O=C(NCCN1CCOCC1)c1ccc(-n2c(=O)c(=O)[nH]c3ccccc32)cc1 was read as p53ts 39C kill inactive and p53ts 32C tox inactive.
Screening Cc1cc(C(=O)Nc2sc3c(c2C#N)CCCC3)no1 returned Tau fil binding inactive, Peg3 imprint inactive, p53ts 39C kill 13µM, p53ts 32C tox 6.3µM and FLuc inh 13µM.
`CC1(C)CC(=O)C2=C(C1)NC(SCC(=O)Nc1ccccc1)=C(C#N)C2c1ccco1` (configuration not stated) gave Tau fil binding 12.6µM, Peg3 imprint inactive, p53ts 39C kill inactive, p53ts 32C tox inactive and FLuc inh inactive.
CCOC(=O)c1sc2nc(N3CCOCC3)c3c(c2c1N)CC(C)(C)N(C)C3 was read as Tau fil binding 12.6µM, Peg3 imprint inactive, p53ts 39C kill inactive, p53ts 32C tox inactive and FLuc inh inactive.
Screening CCOC(=O)c1ccccc1NC(=O)c1sc2ncn(CC)c(=O)c2c1C returned Peg3 imprint inactive[10.9 µM], p53ts 39C kill inactive and p53ts 32C tox inactive.
For C[C@H]1[C@H](C)CC[C@]2(C(=O)O)CC[C@]3(C)C(=CC[C@H]4[C@]3(C)C[C@@H](O)C3[C@](C)(CO)[C@H](O)[C@@H](O)C[C@]34C)[C@H]12 (some centres not stated) the results were Peg3 imprint inactive[10.9 µM].
Cc1ccc(NC(=O)Cn2c(=O)oc3cc(S(=O)(=O)N4CCC(C)CC4)ccc32)cc1Cl was read as Peg3 imprint inactive[10.9 µM], p53ts 39C kill inconclusive and p53ts 32C tox inactive.
`O=C(Nc1ccc(C(F)(F)F)cc1)C(Cc1ccccc1)n1cccc1` (configuration not stated) gave Peg3 imprint inactive[10.9 µM], p53ts 39C kill 20µM and p53ts 32C tox inactive.
Cc1cc(-c2ccccc2)c2c3c(cn2n1)c(=O)n(C)c(=O)n3C was read as Tau fil binding 12.6µM, Peg3 imprint inactive, p53ts 39C kill inactive, p53ts 32C tox inactive and FLuc inh inactive.
Screening CCc1cccc(NC(=O)c2ccc3c(=O)n4nc(Nc5ccccc5OC)sc4nc3c2)c1 returned Peg3 imprint inactive[10.9 µM], p53ts 39C kill 5µM and p53ts 32C tox 3.2µM.
`CC(C)Cc1nn2c(=O)cc(COC(=O)c3ccccc3NC(=O)C3CCCCC3)nc2s1` gave Peg3 imprint inactive[10.9 µM], p53ts 39C kill inactive and p53ts 32C tox inactive.
Screening CCCCN(CC)CCCNC(=O)c1c(C)oc2ncnc(N3CCOCC3)c12 returned Peg3 imprint inactive[10.9 µM], p53ts 39C kill inactive and p53ts 32C tox inactive.
CC1=C(\C=C/C(C)=C/C=C\C(C)=C\CO)C(C)(C)CCC1 was read as Tau fil binding inconclusive and FLuc inh inactive[11.4 µM].
CCOc1ccc(-c2nn(CC(=O)NC3CCCC3)c3c2cnc2ccc(F)cc23)cc1 was read as Peg3 imprint inactive[10.9 µM], p53ts 39C kill inactive and p53ts 32C tox inactive.
`CS(=O)(=O)N1CCC2(CC1)CN(c1ccccn1)C2` gave Tau fil binding inactive, p53ts 39C kill inactive, p53ts 32C tox inactive and FLuc inh inactive[11.4 µM].
Screening O=Nc1c(O)[nH]c2ccccc12.[Cu].[O-]/N=C1/C(=[OH+])Nc2ccccc21 returned Peg3 imprint inactive[10.9 µM].
`CCOC(=O)c1sc(-c2ccccc2)cc1N` gave Tau fil binding inactive, Peg3 imprint inactive, p53ts 39C kill inactive, p53ts 32C tox inactive and FLuc inh inconclusive.
`O=C(COC(=O)C1CCC1)NCc1ccccc1Cl` gave Tau fil binding inactive, Peg3 imprint inactive, p53ts 39C kill inactive, p53ts 32C tox inactive and FLuc inh 16µM.
Screening OC1c2ccccc2-c2nc3ccccc3cc21 (configuration not stated) returned Tau fil binding inactive, Peg3 imprint inactive, p53ts 39C kill 10µM and p53ts 32C tox inconclusive.
Screening Cc1ccc(Cc2cn3cc(-c4ccc(F)cc4)nc3s2)cc1 returned Peg3 imprint inactive[10.9 µM], p53ts 39C kill 7.94µM and p53ts 32C tox inconclusive.
For Nc1ccc(S(N)(=O)=O)cc1 the results were Tau fil binding inactive, Peg3 imprint inactive, p53ts 39C kill inactive, p53ts 32C tox inactive[1.84 µM] and FLuc inh inactive.
Screening O=S(=O)(Nc1cccc(-c2ccc(N3CCCC3)nn2)c1)c1cc(F)ccc1F returned Peg3 imprint inactive[10.9 µM], p53ts 39C kill inactive and p53ts 32C tox inactive.
Screening Nc1nc(SCC(=O)NCCCO)nc2sc3c(c12)CCC3 returned p53ts 39C kill inactive and p53ts 32C tox inactive.
Screening c1ccc(CNc2nc3ccccc3[nH]2)cc1 returned Tau fil binding inactive, Peg3 imprint inactive, p53ts 39C kill inconclusive, p53ts 32C tox 10µM and FLuc inh 12.6µM.
Cc1cccc(NC(=O)c2ccccc2C(=O)O)c1 was read as Tau fil binding inactive, Peg3 imprint inactive, p53ts 39C kill inactive, p53ts 32C tox inactive and FLuc inh inactive.
`Cc1ccc(-n2ncc3c(N(C)C)ncnc32)cc1Cl` gave Peg3 imprint inactive[10.9 µM], p53ts 39C kill 7.94µM and p53ts 32C tox inconclusive.
For Cc1c(NC(=O)c2cc(-n3cnnc3)ccc2Cl)cccc1-c1nc2ccccc2o1 the results were Tau fil binding inactive, Peg3 imprint inactive, p53ts 39C kill inactive, p53ts 32C tox inconclusive and FLuc inh 7.94µM.
Screening CCOc1cc(C(=O)Nc2ccc(-c3nc4cc(C)ccc4o3)cc2)cc(OCC)c1OCC returned Peg3 imprint inactive[10.9 µM], p53ts 39C kill inactive and p53ts 32C tox inactive.
For COc1ccc(CCNS(=O)(=O)c2ccc(N3CCCCS3(=O)=O)cc2)cc1OC the results were Peg3 imprint inactive[10.9 µM], p53ts 39C kill inactive and p53ts 32C tox inactive.
`Cn1cc(C2NC(=O)c3c(sc4c3CCCC4)N2)c2ccccc21` (configuration not stated) gave Tau fil binding 3.16µM, Peg3 imprint inactive, p53ts 39C kill inactive, p53ts 32C tox inactive and FLuc inh inactive.
Screening Cc1ccc(-n2c(=O)c3sc4ccccc4c3n(CC(=O)NC3CCCC3)c2=O)cc1C returned Peg3 imprint inactive[10.9 µM], p53ts 39C kill inactive and p53ts 32C tox inactive.
